# Assay results published in PubChem BioAssay AID623901 (Broad Institute, 2012).
# Out of some 340,000 compounds screened, about 470 (0.14%) were called active. The sample holds actives, similar compounds and a random draw of the others, so the mix is not that of the screen.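 How the source made its calls: active means mean activation of 30% or more, with every replicate also reaching 30%; inconclusive means mean activation of 30% or more but some replicate falls short; inactive means the rest.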
# Assay: small molecules raising miR-122 sensor signal – cell-based, Huh7 psiCHECK-miR122, Renilla luciferase, single point, primary screen (AID 623901);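 further: 0% = median of neutral control wells and 100% = median of positive control wells; higher luciferase signal means stronger suppression of miR-122 activity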
# Conditions: 48 h, at 12.5 µM, active compounds read high
row,SMILES,activation
1,COc1ccc(C#Cc2cnc3c(c2)C(=O)N([C@H](C)CO)C[C@H](C)[C@H](CN(C)S(=O)(=O)c2ccc(F)cc2)O3)cc1OC,8.05% (inactive)
2,CCCC(=O)Nc1ccc2c(c1)C(=O)N(C)[C@H]1CC[C@@H](CC(=O)NCc3cccc(F)c3)O[C@H]1CO2,-120% (inactive)
3,CCC(=O)Nc1ccc2c(c1)OC[C@H](C)N(C(=O)c1ccncc1)C[C@H](C)[C@H](OC)CN(C)C2=O,-2.72% (inactive)
4,CCC(=O)N(C)C[C@@H]1Oc2cc(C#C[C@H](C)O)ccc2S(=O)(=O)N([C@H](C)CO)C[C@@H]1C,5.93% (inactive)
5,COc1ccccc1-c1cnc2c(c1)C(=O)N([C@H](C)CO)C[C@@H](C)[C@@H](CN(C)CC1CCCC1)O2,5.29% (inactive)
6,COc1ccccc1-c1ccc2c(c1)O[C@@H](CN(C)C(=O)Nc1ccccc1)[C@H](C)CN([C@@H](C)CO)S2(=O)=O,-1.07% (inactive)
7,C/C=C/c1ccc2c(c1)O[C@H](CN(C)C(=O)c1ccc3c(c1)OCO3)[C@@H](C)CN([C@H](C)CO)S2(=O)=O,-10.3% (inactive)
8,O=C(CN1CCOCC1)Nc1cc(Cl)ccc1Cl,-101% (inactive)
9,CCOc1ccccc1NC(=O)Cn1nnc(C(=O)NCc2cccs2)c1N,-94.8% (inactive)
10,CCCNC(=O)N(C)C[C@H]1Oc2ncc(C#C[C@@H](C)O)cc2C(=O)N([C@@H](C)CO)C[C@@H]1C,7.15% (inactive)
11,CCCN1C[C@@H](C)[C@@H](OC)CN(C)C(=O)c2ccc(NS(C)(=O)=O)cc2OC[C@@H]1C,-0.143% (inactive)
12,O=C(Nc1ccc(F)cc1)N1CCCCN2[C@H](CO)[C@H](c3ccc(C#Cc4ccccc4)cc3)[C@H]2C1,34.6% (active)
13,CCCC#Cc1ccc2c(c1)O[C@@H](CN(C)C(=O)CC)[C@@H](C)CN([C@H](C)CO)S2(=O)=O,-16.6% (inactive)
14,C[C@@H](O)C#Cc1ccc2c(c1)O[C@@H](CN(C)C)[C@@H](C)CN([C@@H](C)CO)S2(=O)=O,-3.26% (inactive)
15,CCC(=O)N(C)C[C@@H]1Oc2ncc(C#Cc3cccnc3)cc2C(=O)N([C@@H](C)CO)C[C@@H]1C,-1.27% (inactive)
16,CCC(=O)N(C)C[C@H]1Oc2cc(-c3cccc(C#N)c3)ccc2S(=O)(=O)N([C@@H](C)CO)C[C@@H]1C,-7.09% (inactive)
17,COc1ccc(C(=O)Nc2ccccc2C(=O)N/N=C/c2ccccc2OC)cc1,-115% (inactive)
18,COc1ccc(OC)c(S(=O)(=O)Nc2cccc(-c3ccc4nncn4n3)c2)c1,-333% (inactive)
19,C[C@H](CO)N1C[C@H](C)[C@H](CN(C)CC2CCCCC2)Oc2c(NC(=O)c3cnccn3)cccc2C1=O,-119% (inactive)
20,CNC[C@@H]1Oc2cc(C#CCC3CCCC3)ccc2S(=O)(=O)N([C@H](C)CO)C[C@H]1C,14.9% (inactive)
21,O=C(CC(O)(C(F)(F)F)C(F)(F)F)Nc1ccc(Cl)c(Cl)c1,63% (active)
22,COc1ccc(/C=C/C(=O)Nc2ccc(C34CC5CC(CC(O)(C5)C3)C4)cc2)cc1OC,56.9% (active)
23,CC(C)CNS(=O)(=O)c1ccc(OCC(=O)Nc2ccc3c(c2)OCO3)c(Cl)c1,-303% (inactive)
24,CSc1nc(-c2ccccc2)nc(C(Cl)Cl)n1,42% (active)

row,SMILES,activation
1,C/C=C/c1ccc2c(c1)O[C@H](CN(C)C(=O)Nc1ccc(OC)cc1)[C@@H](C)CN([C@H](C)CO)S2(=O)=O,-21.8% (inactive)
2,N=c1c2c(-c3ccccc3)c(-c3ccccc3)n(Cc3ccccc3)c2ncn1CCCO,42.7% (active)
3,C[C@@H]1CN([C@H](C)CO)S(=O)(=O)c2ccc(-c3ccccc3)cc2O[C@@H]1CN(C)C(=O)CC1CC1,-0.601% (inactive)
4,CC(C)C#Cc1ccc2c(c1)O[C@@H](CN(C)C(=O)NC(C)C)[C@H](C)CN([C@H](C)CO)S2(=O)=O,-66.1% (inactive)
5,COc1ccc(CN(C)C[C@@H]2Oc3ccc(NS(=O)(=O)c4ccc(OC)cc4)cc3C(=O)N([C@H](C)CO)C[C@H]2C)cc1,-2.32% (inactive)
6,COCC#Cc1ccc2c(c1)O[C@H](CN(C)C(=O)C1CCOCC1)[C@@H](C)CN([C@@H](C)CO)S2(=O)=O,-2.66% (inactive)
7,CCCNC(=O)N(C)C[C@@H]1Oc2ncc(C#Cc3ccccc3F)cc2C(=O)N([C@@H](C)CO)C[C@H]1C,13.1% (inactive)
8,Cc1ccc(S(=O)(=O)Nc2ccc3c(c2)CC(=O)N([C@@H](C)CO)C[C@H](C)[C@H](CN(C)Cc2ccc(C(=O)Nc4ccccc4N)cc2)O3)cc1,-252% (inactive)
9,C[C@H]1CN([C@@H](C)CO)C(=O)c2cc(-c3cccc(F)c3)cnc2O[C@@H]1CN(C)Cc1cncnc1,-0.0525% (inactive)
10,COc1ccc(S(=O)(=O)Nc2ccc(F)cc2)c(C)c1C,-231% (inactive)
11,COCC#Cc1cnc2c(c1)C(=O)N([C@@H](C)CO)C[C@@H](C)[C@H](CN(C)C(=O)C1CCOCC1)O2,-0.849% (inactive)
12,C[C@H](CO)N1C[C@H](C)[C@@H](CN(C)Cc2cncnc2)Oc2cc(-c3ccccc3)ccc2S1(=O)=O,-27.5% (inactive)
13,C[C@@H](O)C#Cc1cnc2c(c1)C(=O)N([C@@H](C)CO)C[C@H](C)[C@H](CN(C)Cc1cncnc1)O2,3.47% (inactive)
14,COCC#Cc1cnc2c(c1)C(=O)N([C@H](C)CO)C[C@H](C)[C@H](CN(C)C(=O)Nc1ccccc1OC)O2,0.317% (inactive)
15,CSc1ccc(S(=O)(=O)NC2CCCCC2)cc1,-102% (inactive)
16,COc1ccccc1-c1cnc2c(c1)C(=O)N([C@H](C)CO)C[C@H](C)[C@H](CN(C)C(=O)CN(C)C)O2,-1.92% (inactive)
17,C[C@H](CO)N1C[C@H](C)[C@H](CN(C)C(=O)Nc2ccc3c(c2)OCO3)Oc2ncc(C#Cc3cccc(F)c3)cc2C1=O,5.6% (inactive)
18,Cc1cccc(-n2ncc(Cl)c(Cl)c2=O)c1,69.6% (active)
19,Cc1ccccc1-c1cnc2c(c1)C(=O)N([C@H](C)CO)C[C@H](C)[C@@H](CN(C)C(=O)c1ccccc1)O2,2.61% (inactive)
20,COCC(=O)N(C)C[C@@H]1Oc2ncc(C#Cc3ccccc3OC)cc2C(=O)N([C@@H](C)CO)C[C@H]1C,5.1% (inactive)
21,C/C=C/c1ccc2c(c1)O[C@@H](CN(C)C(=O)Cc1ccccn1)[C@@H](C)CN([C@H](C)CO)S2(=O)=O,-0.361% (inactive)
22,O=C(NCCCn1ccnc1)c1cc(-c2ccccc2)on1,-98.4% (inactive)
23,CCC(=O)N1C[C@@H](C)[C@@H](OC)CN(C)C(=O)c2ccc(NC(=O)C3CCCCC3)cc2OC[C@H]1C,-2.5% (inactive)
24,CC1=C(C)CC(C(=O)NNC(=O)c2ccccc2O)C(C(=O)O)C1 (configuration not stated),-151% (inactive)
